Screening data deposited in PubChem by National Center for Advancing Translational Sciences (NCATS).
The list is not random: actives were taken first. Their share in the collection is about 1.3%.
LmPK inhibitor – inhibitors of Leishmania mexicana pyruvate kinase | purified LmPK, Kinase-Glo ATP luminescence, 1 h | Potency, µM (doses to about 57.5 µM), for the others: at the highest dose activity change, negative = inhibition, usual class: inhibitors | hit rate 0.37% among 290,000 | Q27686
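Kinase-Glo luminescence read after 1 h RT reaction of 0.1 nM LmPK with 0.5 mM PEP and 0.1 mM ADP. Activity scaled between uninhibited and enzyme-free controls.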
AmpC inh no detg – inhibitors of E. coli AmpC beta-lactamase without detergent; P00811; AmpC nitrocefin hydrolysis, absorbance 480 nm, 0.0001% Triton; hit rate 0.52% among 330,000; Potency, µM (titrated, usually from 57.1 µM), inactives show at the top dose activity change, negative = inhibition, most hits filed as inhibitors;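 also: plate controls were no compound for no effect and no enzyme for full effect; nearly all actives have a fitted effect of over 20% in size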
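20 mM phosphate pH 7.0 + 0.01% (detergent screen) or 0.0001% Triton X-100; 5.3 nM AmpC reagent; cpd preinc 15 min RT; nitrocefin (800 uM stock) to start; A480 q20 s × 4 min; Activity was normalised to no-enzyme and no-compound control wells.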
Giardia FBPA inh-1 – inhibitors of Giardia lamblia fructose-1,6-bisphosphate aldolase. A8B2U2. purified Giardia FBPA. Potency, µM (top dose mostly 59.6 µM), inactives show at the top dose activity, negative = inhibition, most hits filed as inhibitors. hit rate 0.71% among 290,000. AID 2451; also: nearly all actives have a fitted effect of over 55% in size
Target sequence (A8B2U2 whole entry, looked up): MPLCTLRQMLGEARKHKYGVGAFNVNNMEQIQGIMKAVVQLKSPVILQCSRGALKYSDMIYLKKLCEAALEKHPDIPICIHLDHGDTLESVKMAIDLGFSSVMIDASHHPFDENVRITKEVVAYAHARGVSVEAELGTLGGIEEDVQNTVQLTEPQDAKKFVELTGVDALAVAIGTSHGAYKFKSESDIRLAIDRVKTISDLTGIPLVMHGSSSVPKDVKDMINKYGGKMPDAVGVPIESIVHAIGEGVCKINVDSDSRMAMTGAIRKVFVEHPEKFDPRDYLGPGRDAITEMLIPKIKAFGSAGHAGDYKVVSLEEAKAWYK
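Giardia FBPA (40 nM reagent) was preincubated 10 min at RT with compound (up to 57.5 uM final), then substrate plus GAPDH/TPI/NAD/arsenate coupling system with diaphorase/resazurin was added; resorufin fluorescence (525/598 nm) was read after 20 min.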
AMA1-RON2 inh – inhibitors of Plasmodium falciparum AMA1-RON2 interaction | AlphaScreen AMA1-biotinylated RON2 peptide binding | Potency, µM (doses to about 58.2 µM), for the others: top-dose activity change, negative = inhibition, actives largely listed as inhibitors | hit rate 0.2% among 360,000 | AID 720542;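 also: 0% = vehicle wells and -100% = peptide control; nearly all actives have a fitted effect of over 45% in size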
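AMA1 (3D7) with his tag at 25 nM final met compounds first, then biotinylated RON2 peptide at 25 nM; detection used donor plus acceptor beads, 10 µg/mL apiece, read by AlphaScreen after 30 min at room temperature.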
AmpC inh detg – blocks E. coli AmpC beta-lactamase in detergent assay; P00811; AmpC hydrolysis of nitrocefin, absorbance 480 nm, 0.01% Triton; Potency, µM (highest dose often 114 µM), without a hit: at the top dose activity change, negative = inhibition, most hits filed as inhibitors; hit rate 0.041% among 370,000; AID 485294;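 also: 0% = no-compound wells and -100% = no-enzyme wells; nearly all actives have a fitted effect of over 25% in size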
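AmpC (5.3 nM in the dispensed reagent) in 20 mM phosphate pH 7.0 with 0.01% (detergent screen) or 0.0001% Triton X-100 was preincubated with compounds for 15 min at room temperature. Nitrocefin was then added from an 800 uM solution, and hydrolysis was followed at 480 nm.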
Giardia growth – blocks growth of Giardia lamblia trophozoites; shares compounds with Giardia FBPA inh-1; Giardia lamblia trophozoite growth inhibition; Potency, µM (titrated, usually from 57.5 µM), inactives show top-dose activity change, negative = inhibition, actives largely listed as inhibitors; hit rate 5% among 1,500;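 also: trophozoites exposed to compound for 48 h at 37 °C; nearly all actives have a fitted effect of over 70% in size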
Mammalian tox – counter-screen for Giardia aldolase inhibitors: mammalian cell toxicity; mammalian cell viability counter-screen, qHTS; hit rate 4% among 1,500; Potency, µM (highest dose often 57.5 µM), inactives show top-dose viability change, negative = toxicity, actives largely listed as inhibitors; shares compounds with Giardia FBPA inh-1;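 also: Chinese hamster ovary cells used as mammalian cytotoxicity surrogate; viability measured as cellular ATP by luminescence; compound exposure lasted 48 h before reading; nearly all actives have a fitted effect of over 60% in size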
Giardia FBPA inh-2 – confirmation of Giardia fructose-bisphosphate aldolase inhibitors; shares compounds with Giardia FBPA inh-1; purified Giardia aldolase enzyme activity, qHTS; Potency, µM (doses to about 57.5 µM), for inactives: at the highest dose activity change, negative = inhibition, most hits filed as inhibitors; hit rate 5% among 1,500; also: nearly all actives have a fitted effect of over 45% in size
Rabbit FBPA inh – blocks rabbit muscle aldolase in Giardia aldolase selectivity test | Potency, µM (doses to about 57.5 µM), for the others: at the highest dose activity, negative = inhibition, hits mostly inhibitors | hit rate 4% among 1,500 | Rabbit muscle FBPA enzyme inhibition, selectivity counter-screen | shares compounds with Giardia FBPA inh-1; also: nearly all actives have a fitted effect of over 60% in size
Target sequence (P00883 whole entry, looked up): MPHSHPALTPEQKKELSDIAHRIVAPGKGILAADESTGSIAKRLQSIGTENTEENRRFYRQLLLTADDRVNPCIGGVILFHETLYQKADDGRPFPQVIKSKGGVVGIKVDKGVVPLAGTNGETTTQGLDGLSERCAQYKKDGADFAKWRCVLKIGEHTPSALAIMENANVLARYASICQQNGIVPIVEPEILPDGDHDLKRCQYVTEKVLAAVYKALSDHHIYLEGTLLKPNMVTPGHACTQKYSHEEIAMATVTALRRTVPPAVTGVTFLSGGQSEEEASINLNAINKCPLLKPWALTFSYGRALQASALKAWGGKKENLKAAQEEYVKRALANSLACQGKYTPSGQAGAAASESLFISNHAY
GAPDH counter – counter-screen for Giardia aldolase inhibitors: GAPDH coupling enzyme; hit rate 6% among 1,500; GAPDH coupling enzyme counterscreen, biochemical, qHTS; Potency, µM (highest dose often 57.5 µM), without a hit: at the top dose activity change, negative = inhibition, most hits filed as inhibitors; shares compounds with Giardia FBPA inh-1; also: nearly all actives have a fitted effect of over 55% in size
* hit, by the source's call; [ ] = remark or other dose. Calls follow the shape of the dose curve; as a rule, active = well fitted curve in the direction sought with a large enough effect; inconclusive = small, poorly fitted or top-dose-only effect, or another doubt; inactive = no such curve, though single readings can be large; an effect the other way counts as inactive or inconclusive. Unless noted, % is scaled to controls: 0 for no effect and ±100 for the full control effect; potency is read from the fitted curve at half-maximal effect.

O=C(NC(=S)Nc1ccccc1Cl)c1cncc(C#Cc2ccccc2)c1 was read as LmPK inhibitor 6.1%, AmpC inh no detg -15.1%, Giardia FBPA inh-1 -15.6%, AMA1-RON2 inh 12.0% and AmpC inh detg 4.8%.
`OC[C@@H]1CN(CCNc2ccccc2)C[C@H](n2cnc3c(NCc4ccncc4)ncnc32)O1` gave AMA1-RON2 inh 15.1%.
Screening O=C(O)CSc1c(O)c2ccccc2[nH]c1=O returned LmPK inhibitor 0.5%, AmpC inh no detg -6.8%, Giardia FBPA inh-1 17.7µM*, AMA1-RON2 inh 131.1%, AmpC inh detg -0.6%, Giardia growth inconclusive, Mammalian tox 1.0%, Giardia FBPA inh-2 -18.0%, Rabbit FBPA inh -19.6% and GAPDH counter -17.9%.
Screening Cc1nnc(SCC2=C(C(=O)O)N3C(=O)C(NC(=O)Cn4nc(C(F)F)cc4C)C3SC2)s1 (configuration not stated) returned LmPK inhibitor -1.2%, AmpC inh no detg -12.9%, Giardia FBPA inh-1 14.1µM*, AMA1-RON2 inh 29.0%, AmpC inh detg -2.2%, Giardia growth 6.7%[10.4 µM], Mammalian tox 7.1%, Giardia FBPA inh-2 -6.1%, Rabbit FBPA inh 1.3% and GAPDH counter -1.1%.
For CC1(C(=O)NCc2ccccc2)CN(S(C)(=O)=O)CC(=O)N1CCc1ccccc1F (configuration not stated) the results were AMA1-RON2 inh 3.6%.
CC(=O)Nc1c(Cl)cc(Cl)c2c1Cc1cc(Cl)ccc1-2 was read as AMA1-RON2 inh 3.5%.
Screening COC(=O)C1=C(O)/C(=C\c2sccc2C)N=C1C returned LmPK inhibitor -11.6%, AmpC inh no detg -6.1%, Giardia FBPA inh-1 -6.7%, AMA1-RON2 inh -11.3% and AmpC inh detg 5.3%.
For CC(NC(=S)NNS(=O)(=O)c1cccc([N+](=O)[O-])c1)c1ccccc1 (configuration not stated) the results were LmPK inhibitor 0.3%, AmpC inh no detg -21.8%, Giardia FBPA inh-1 15.8µM*, AMA1-RON2 inh 79.6%, AmpC inh detg 6.1%, Giardia growth 11.7%, Mammalian tox 11.6%, Giardia FBPA inh-2 3.0%, Rabbit FBPA inh 14.8% and GAPDH counter 26.2%.
Screening Cc1ccc(S(=O)(=O)N2CCN(C(=O)C(O)c3ccccc3)CC2)cc1 (configuration not stated) returned AMA1-RON2 inh 5.8%.
CC(/C=N/n1c(-c2cc(C)[nH]n2)n[nH]c1=S)=C\c1ccco1 was read as LmPK inhibitor 6.6%, AmpC inh no detg -26.8%, Giardia FBPA inh-1 2.51µM*, AMA1-RON2 inh 95.1%, AmpC inh detg -2.0%, Giardia growth -14.1%[38.3 µM], Mammalian tox -1.5%, Giardia FBPA inh-2 inconclusive, Rabbit FBPA inh -3.7% and GAPDH counter -10.4%.
Screening COC(=O)C1=C(C(=O)OC)[C@@H]2N(Cc3ccccc3)c3ccccc3[C@@]23C[C@@H](C(=O)OC)N(C(=O)c2ccco2)C3=N1 returned LmPK inhibitor -7.8%[11.5 µM] and Giardia FBPA inh-1 2.9%[12.9 µM].
`COC(=O)C1=C(O)/C(=C\c2cc(C)n(-c3ccccc3F)c2C)N=C1C` gave LmPK inhibitor -1.3%, AmpC inh no detg -17.1%, Giardia FBPA inh-1 12.6µM*, AMA1-RON2 inh -5.0%, AmpC inh detg -9.4%, Giardia growth -13.9%, Mammalian tox -2.1%, Giardia FBPA inh-2 -18.0%, Rabbit FBPA inh -22.0% and GAPDH counter -26.1%.
For O=C1CSC(=S)N1N=Cc1c(O)ccc2ccccc12 the results were AMA1-RON2 inh 20.2%.
`O=c1cnnc(N/N=C/C2CC=CCC2)[nH]1` (configuration not stated) gave LmPK inhibitor -2.7%, AmpC inh no detg -11.1%, Giardia FBPA inh-1 19.9µM*, AMA1-RON2 inh -3.9%, AmpC inh detg 2.6%, Giardia growth inconclusive, Mammalian tox 17.2%, Giardia FBPA inh-2 4.6%, Rabbit FBPA inh 13.1% and GAPDH counter 5.2%.
Screening CNC(=O)CN1C(=O)c2cccc3cccc1c23 returned LmPK inhibitor 0.8%, AmpC inh no detg -13.2%, Giardia FBPA inh-1 -6.1%, AMA1-RON2 inh 8.2% and AmpC inh detg -14.1%.
Screening Cc1cc(C)nc(NN2C(=O)C=CC2=O)n1 returned LmPK inhibitor -3.8%, AmpC inh no detg -10.4%, Giardia FBPA inh-1 5.01µM*, AMA1-RON2 inh 94.6%, AmpC inh detg -18.2%, Giardia growth inconclusive, Mammalian tox -6.0%, Giardia FBPA inh-2 0.9%, Rabbit FBPA inh -1.4% and GAPDH counter -1.3%.
Screening Cc1ccc(/C=C2\SC(=S)N(CC3CCCO3)C2=O)o1 (configuration not stated) returned LmPK inhibitor -7.4%, AmpC inh no detg -49.2%, Giardia FBPA inh-1 17.7µM*, AMA1-RON2 inh inconclusive, AmpC inh detg 3.0%, Giardia growth -22.1%, Mammalian tox 10.3%, Giardia FBPA inh-2 -22.8%, Rabbit FBPA inh -10.2% and GAPDH counter -17.7%.
COc1ccc(C(CCN2CCCC(C)C2)c2c(OC)cc(OC)c3c(-c4ccccc4)cc(=O)oc23)cc1 (configuration not stated) was read as LmPK inhibitor 7.4%, AmpC inh no detg 187.4%, Giardia FBPA inh-1 -1.6%, AMA1-RON2 inh -20.5% and AmpC inh detg 5.6%.
Cc1ccc(C(=O)Nc2ccc(S(=O)(=O)Nc3ncccn3)cc2)cc1[N+](=O)[O-] was read as LmPK inhibitor -4.0%, AmpC inh no detg -10.4%, Giardia FBPA inh-1 25.1µM*, AMA1-RON2 inh 2.1%, AmpC inh detg -14.0%, Giardia growth -13.7%[10.4 µM], Mammalian tox 3.5%, Giardia FBPA inh-2 -7.0%, Rabbit FBPA inh 7.2% and GAPDH counter -17.0%.
For COc1ccccc1NC(=O)CCCCCN1C(=O)c2cccc([N+](=O)[O-])c2C1=O the results were LmPK inhibitor 0.2%, AmpC inh no detg -14.4%, Giardia FBPA inh-1 7.3%, AMA1-RON2 inh -2.4% and AmpC inh detg -13.2%.
N#Cc1cccc(N=c2ssnc2Cl)c1 was read as LmPK inhibitor -23.3%, AmpC inh no detg -16.0%, Giardia FBPA inh-1 19.9µM*, AMA1-RON2 inh -11.0%, AmpC inh detg -12.8%, Giardia growth inconclusive, Mammalian tox 1.6%, Giardia FBPA inh-2 -10.5%, Rabbit FBPA inh inconclusive and GAPDH counter 12.9%.
